# PubChem BioAssay (EPA / NIEHS)
# “And” between values parts separate entries of the source, which are not always exact repeats. Identical values can stand only once. Records with an inconclusive call do not appear. Some structures have more than one record in an assay (separate samples or runs), and their calls can disagree. The source made the active and inactive calls. Rule for the calls: active = hit-call score of the fitted dose curve at least 0.9, where 1 is the maximum; inconclusive = response in the unintended direction; inactive = score below 0.9.
# Assays:
# [1] = target: human Phosphodiesterase 10 (PDE10), PDE10A (gene 10846) (UniProt Q9Y233); test: NVS_ENZ_hPDE10: NovaScreen (NVS) Enzymatic Assay for human Phosphodiesterase 10 (PDE10) (AID 2283195)
# Sequence of human Phosphodiesterase 10 (PDE10), PDE10A (gene 10846) (Q9Y233 whole entry, looked up): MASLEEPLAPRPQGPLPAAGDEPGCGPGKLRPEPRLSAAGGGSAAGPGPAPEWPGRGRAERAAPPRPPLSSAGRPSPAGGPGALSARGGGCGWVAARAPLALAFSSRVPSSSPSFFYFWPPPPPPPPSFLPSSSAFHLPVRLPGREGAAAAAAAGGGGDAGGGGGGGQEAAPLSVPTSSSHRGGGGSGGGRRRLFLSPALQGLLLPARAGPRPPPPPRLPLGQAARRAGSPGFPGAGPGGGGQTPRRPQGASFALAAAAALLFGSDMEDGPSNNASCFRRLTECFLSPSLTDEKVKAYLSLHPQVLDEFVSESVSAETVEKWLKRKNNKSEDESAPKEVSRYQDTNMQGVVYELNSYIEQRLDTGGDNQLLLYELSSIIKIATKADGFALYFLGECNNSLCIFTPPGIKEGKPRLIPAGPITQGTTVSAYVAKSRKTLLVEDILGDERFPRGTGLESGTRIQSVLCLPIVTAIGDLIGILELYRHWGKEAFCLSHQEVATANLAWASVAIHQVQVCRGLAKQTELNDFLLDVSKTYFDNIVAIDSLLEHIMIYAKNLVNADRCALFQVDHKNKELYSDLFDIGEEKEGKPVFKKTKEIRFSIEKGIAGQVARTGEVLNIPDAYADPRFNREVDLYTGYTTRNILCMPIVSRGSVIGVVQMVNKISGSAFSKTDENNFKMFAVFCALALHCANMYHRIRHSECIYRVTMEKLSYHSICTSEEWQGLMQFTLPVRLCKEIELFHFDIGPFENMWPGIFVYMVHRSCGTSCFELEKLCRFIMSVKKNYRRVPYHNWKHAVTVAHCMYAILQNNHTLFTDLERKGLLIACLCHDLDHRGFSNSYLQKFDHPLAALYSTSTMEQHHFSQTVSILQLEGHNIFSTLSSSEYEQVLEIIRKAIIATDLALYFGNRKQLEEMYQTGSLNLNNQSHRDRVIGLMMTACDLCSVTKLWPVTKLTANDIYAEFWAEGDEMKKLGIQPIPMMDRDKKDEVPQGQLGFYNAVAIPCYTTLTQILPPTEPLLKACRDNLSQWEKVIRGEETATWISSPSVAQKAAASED
# Procedure, shortened: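 Recombinant human PDE10 with fluorescent substrate, 1 h, product separated by electrophoretic mobility shift. Loss of enzyme activity fitted against DMSO; initial screen 25 uM in duplicate, actives run to 50 uM maximum.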
# PPP2CA (gene 5515) = PPP2CA (gene 5515) (UniProt P67775); test: NVS_ENZ_hPPP2CA: NovaScreen (NVS) Enzymatic Assay for human Protein Phosphatase 2 Aatalytic subunit Alpha (PPP2CA) (AID 2283199)
# Sequence of PPP2CA (gene 5515) (P67775 whole entry, looked up): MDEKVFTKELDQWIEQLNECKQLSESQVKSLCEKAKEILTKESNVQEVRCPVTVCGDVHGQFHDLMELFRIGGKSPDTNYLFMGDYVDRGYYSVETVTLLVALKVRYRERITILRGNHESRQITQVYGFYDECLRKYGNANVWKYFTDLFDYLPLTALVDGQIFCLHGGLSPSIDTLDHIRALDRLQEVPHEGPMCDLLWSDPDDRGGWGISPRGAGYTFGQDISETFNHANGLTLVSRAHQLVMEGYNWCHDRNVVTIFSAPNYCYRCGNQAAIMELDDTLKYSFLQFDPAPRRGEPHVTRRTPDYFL
# Procedure, shortened: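 Recombinant human PPP2CA with fluorescent substrate; product separated from substrate by electrophoretic mobility shift, read 1.33 h after dosing. Duplicate single-point at 25 uM, then singleton concentration-response up to 50 uM; loss of signal versus DMSO.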
# [2] = target: human Phosphatase and Tensin Homolog (PTEN), PTEN (gene 5728) (UniProt P60484); test: NVS_ENZ_hPTEN: NovaScreen (NVS) Enzymatic Assay for human Phosphatase and Tensin Homolog (PTEN) (AID 2283203)
# Sequence of human Phosphatase and Tensin Homolog (PTEN), PTEN (gene 5728) (P60484 whole entry, looked up): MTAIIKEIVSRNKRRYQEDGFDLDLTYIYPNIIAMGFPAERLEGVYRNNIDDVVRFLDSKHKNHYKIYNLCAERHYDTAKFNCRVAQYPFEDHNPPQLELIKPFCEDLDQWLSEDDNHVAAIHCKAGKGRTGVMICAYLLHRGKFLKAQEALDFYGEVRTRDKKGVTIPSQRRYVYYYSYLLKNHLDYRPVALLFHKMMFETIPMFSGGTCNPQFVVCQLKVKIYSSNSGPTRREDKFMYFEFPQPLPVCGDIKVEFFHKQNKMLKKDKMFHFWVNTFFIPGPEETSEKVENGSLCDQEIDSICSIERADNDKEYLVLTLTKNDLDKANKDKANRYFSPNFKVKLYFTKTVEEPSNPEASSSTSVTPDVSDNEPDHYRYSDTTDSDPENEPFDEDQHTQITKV
# Procedure, shortened: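 Cell-free recombinant human PTEN with fluorescent substrate; product separated by electrophoretic mobility shift and read by fluorescence 1 h after dosing. Primary screen in duplicate at 25 uM, actives followed in concentration series versus DMSO.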
# [3] = target: Tyrosine-protein phosphatase non-receptor type 12 (Homo sapiens) (UniProt Q05209); test: NVS_ENZ_hPTPN12: NovaScreen (NVS) Enzymatic Assay for human Protein Tyrosine Phosphatase Non-receptor Type 12 (PTPN12) (AID 2283204)
# Sequence of Tyrosine-protein phosphatase non-receptor type 12 (Homo sapiens) (Q05209 whole entry, looked up): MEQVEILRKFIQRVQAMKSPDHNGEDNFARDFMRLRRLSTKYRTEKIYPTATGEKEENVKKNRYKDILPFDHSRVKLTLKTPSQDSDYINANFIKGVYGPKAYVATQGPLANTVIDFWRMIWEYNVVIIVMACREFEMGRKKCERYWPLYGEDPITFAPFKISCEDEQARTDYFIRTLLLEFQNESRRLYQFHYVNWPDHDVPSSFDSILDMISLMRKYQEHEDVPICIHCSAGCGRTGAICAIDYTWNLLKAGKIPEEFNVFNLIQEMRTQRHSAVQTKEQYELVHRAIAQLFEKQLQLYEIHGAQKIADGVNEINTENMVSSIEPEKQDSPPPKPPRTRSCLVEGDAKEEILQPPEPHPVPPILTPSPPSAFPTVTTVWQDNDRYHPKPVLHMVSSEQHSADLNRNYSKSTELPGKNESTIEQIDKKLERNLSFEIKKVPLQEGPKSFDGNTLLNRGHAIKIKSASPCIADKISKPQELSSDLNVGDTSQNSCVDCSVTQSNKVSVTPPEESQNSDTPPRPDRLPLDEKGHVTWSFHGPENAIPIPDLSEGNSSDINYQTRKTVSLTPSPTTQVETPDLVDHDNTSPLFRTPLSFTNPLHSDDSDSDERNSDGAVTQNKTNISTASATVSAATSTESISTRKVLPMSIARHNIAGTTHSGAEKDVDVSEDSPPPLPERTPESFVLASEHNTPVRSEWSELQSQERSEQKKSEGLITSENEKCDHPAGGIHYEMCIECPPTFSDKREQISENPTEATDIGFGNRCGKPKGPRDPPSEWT
# Experimental: NVS_ENZ_hPTPN12 is a biochemical, single-readout assay that uses extracted gene-proteins in a cell-free assay. Measurements were taken 1.33 hours after chemical dosing in a 384-well plate.NVS_ENZ_hPTPN12 is one of one assay component(s) measured or calculated from the NVS_ENZ_hPTPN12 assay. It is designed to make measurements of enzyme activity, a form of enzyme reporter, as detected with fluorescence intensity signals by Fluorescence and electrophoretic mobility shift technology.Data from the assay component NVS_ENZ_hPTPN12 was analyzed into 1 assay endpoint. This assay endpoint, NVS_ENZ_hPTPN12, was analyzed in the positive analysis fitting direction relative to DMSO as the negative control and baseline of activity. Using a type of enzyme reporter, loss-of-signal activity can be used to understand changes in the enzymatic activity as they relate to the gene PTPN12. Furthermore, this assay endpoint can be referred to as a primary readout, because this assay has produced multiple assay endpoints where this one serves a enzymatic activity function. To generalize the intended target to other relatable targets, this assay endpoint is annotated to the phosphatase intended target family, where the subfamily is non-receptor tyrosine phosphatase.
# Binding assays used specific radioligands (tritiated, iodinated) with non-radioactive competitive displacement ligands in agonist or antagonist protocols (as indicated) and various reference compounds and inhibitors to titrate specific binding to receptors and transporters. Most enzyme assays (CYPs, kinases, phosphatases, proteases, HDACs) used recombinant protein and specific substrates (fluorescence mostly, some colorimetric and radioactive) and inhibitors, followed by a biochemical separation of substrate and product. All assays for the biochemical HTS were initially run in duplicate at a single concentration (10 uM for CYP450 assays and 25 uM for all others). Assay-chemical combinations meeting a pre-defined threshold (e.g., 30% inhibition and other criteria defined below) were then run in singleton concentration-response format with maximum concentration of 20 uM for CYPs and 50 uM for all others. Each assay was run with positive and negative controls, and concurrent controls on every plate. The follow-up (secondary) screen tested active chemical-pairs in concentration series, as well as a few additional assays not tested in the primary screen, some selected negative inactives, and several cases re-run in the concentration series for confirmatory purposes.
# [4] = target: Tyrosine-protein phosphatase non-receptor type 13 (Homo sapiens) (UniProt Q12923); test: NVS_ENZ_hPTPN13: NovaScreen (NVS) Enzymatic Assay for human Protein Tyrosine Phosphatase Non-receptor Type 13 (PTPN13) (AID 2283205)
# Procedure, shortened: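 Cell-free assay of recombinant human PTPN13 with a fluorescent substrate, product separated by electrophoretic mobility shift and read 0.5 h after dosing. Primary screen at 25 uM in duplicate, then concentration-response up to 50 uM. Loss of signal fitted against DMSO.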
# [5] = target: human Phosphoinositide 3-kinase alpha (PI3Ka), PIK3CA (gene 5290) (UniProt P42336); test: NVS_ENZ_hPI3Ka: NovaScreen (NVS) Enzymatic Assay for human Phosphoinositide 3-kinase alpha (PI3Ka) (AID 2283196)
# Sequence of human Phosphoinositide 3-kinase alpha (PI3Ka), PIK3CA (gene 5290) (P42336 whole entry, looked up): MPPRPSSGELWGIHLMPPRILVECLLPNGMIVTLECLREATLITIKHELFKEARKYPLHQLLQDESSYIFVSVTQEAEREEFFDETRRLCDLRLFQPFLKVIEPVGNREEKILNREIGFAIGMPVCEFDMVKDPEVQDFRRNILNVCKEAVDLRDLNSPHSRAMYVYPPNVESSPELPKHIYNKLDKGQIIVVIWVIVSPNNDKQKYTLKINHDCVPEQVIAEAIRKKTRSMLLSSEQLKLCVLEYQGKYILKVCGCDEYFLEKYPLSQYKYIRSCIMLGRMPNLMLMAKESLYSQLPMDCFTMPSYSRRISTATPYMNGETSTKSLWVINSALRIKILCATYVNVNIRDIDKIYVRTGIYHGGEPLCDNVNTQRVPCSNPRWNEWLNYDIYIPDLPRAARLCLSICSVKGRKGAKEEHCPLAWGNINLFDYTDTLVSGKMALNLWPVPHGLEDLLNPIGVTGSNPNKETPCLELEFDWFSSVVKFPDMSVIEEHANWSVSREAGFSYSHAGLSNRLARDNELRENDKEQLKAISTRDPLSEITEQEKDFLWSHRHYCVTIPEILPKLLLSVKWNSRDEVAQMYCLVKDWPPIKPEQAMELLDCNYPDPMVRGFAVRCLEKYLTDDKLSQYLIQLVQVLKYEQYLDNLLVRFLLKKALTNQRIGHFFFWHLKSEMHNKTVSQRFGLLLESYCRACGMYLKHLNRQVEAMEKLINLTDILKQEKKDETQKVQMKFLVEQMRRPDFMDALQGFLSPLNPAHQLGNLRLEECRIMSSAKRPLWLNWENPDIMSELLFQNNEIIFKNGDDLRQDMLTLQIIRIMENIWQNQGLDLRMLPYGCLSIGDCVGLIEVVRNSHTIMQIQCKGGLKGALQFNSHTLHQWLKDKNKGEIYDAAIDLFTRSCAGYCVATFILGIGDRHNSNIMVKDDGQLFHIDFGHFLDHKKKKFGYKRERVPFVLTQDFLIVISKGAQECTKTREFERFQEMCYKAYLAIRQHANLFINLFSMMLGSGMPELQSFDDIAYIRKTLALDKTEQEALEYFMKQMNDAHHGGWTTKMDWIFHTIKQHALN
# Procedure, shortened: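 Enzyme activity as fluorescence after mobility-shift separation of substrate and product, 1 h reaction, recombinant human PI3Kα; concentration-response to 50 uM max for chemicals passing a 25 uM duplicate screen.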
# [6] = target: Serine/threonine-protein phosphatase PP1-alpha catalytic subunit (Homo sapiens) (UniProt P62136); test: NVS_ENZ_hPPP1CA: NovaScreen (NVS) Enzymatic Assay for human Protein Phosphatase 1 Aatalytic subunit Alpha (PPP1CA) (AID 2283200)
# Sequence of Serine/threonine-protein phosphatase PP1-alpha catalytic subunit (Homo sapiens) (P62136 whole entry, looked up): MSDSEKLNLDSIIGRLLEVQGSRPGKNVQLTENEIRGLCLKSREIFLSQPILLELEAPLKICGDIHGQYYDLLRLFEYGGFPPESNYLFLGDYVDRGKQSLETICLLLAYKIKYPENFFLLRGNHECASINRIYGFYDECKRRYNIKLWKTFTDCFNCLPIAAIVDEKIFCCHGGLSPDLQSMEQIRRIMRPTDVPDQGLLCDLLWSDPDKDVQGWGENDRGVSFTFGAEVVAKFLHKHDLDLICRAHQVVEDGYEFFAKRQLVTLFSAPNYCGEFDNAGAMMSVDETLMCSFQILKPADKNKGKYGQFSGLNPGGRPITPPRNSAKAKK
# Procedure, shortened: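 Recombinant enzyme activity read by fluorescence with electrophoretic mobility shift separating substrate from product, 1.33 h after dosing; loss of signal vs DMSO baseline. Primary screen in duplicate at 25 uM; actives retested in concentration-response up to 50 uM.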
# [7] = target: Tyrosine-protein phosphatase non-receptor type 11 (Homo sapiens) (UniProt Q06124); test: NVS_ENZ_hPTPN11: NovaScreen (NVS) Enzymatic Assay for human Protein Tyrosine Phosphatase Non-receptor Type 11 (PTPN11) (AID 2283202)
# Sequence of Tyrosine-protein phosphatase non-receptor type 11 (Homo sapiens) (Q06124 whole entry, looked up): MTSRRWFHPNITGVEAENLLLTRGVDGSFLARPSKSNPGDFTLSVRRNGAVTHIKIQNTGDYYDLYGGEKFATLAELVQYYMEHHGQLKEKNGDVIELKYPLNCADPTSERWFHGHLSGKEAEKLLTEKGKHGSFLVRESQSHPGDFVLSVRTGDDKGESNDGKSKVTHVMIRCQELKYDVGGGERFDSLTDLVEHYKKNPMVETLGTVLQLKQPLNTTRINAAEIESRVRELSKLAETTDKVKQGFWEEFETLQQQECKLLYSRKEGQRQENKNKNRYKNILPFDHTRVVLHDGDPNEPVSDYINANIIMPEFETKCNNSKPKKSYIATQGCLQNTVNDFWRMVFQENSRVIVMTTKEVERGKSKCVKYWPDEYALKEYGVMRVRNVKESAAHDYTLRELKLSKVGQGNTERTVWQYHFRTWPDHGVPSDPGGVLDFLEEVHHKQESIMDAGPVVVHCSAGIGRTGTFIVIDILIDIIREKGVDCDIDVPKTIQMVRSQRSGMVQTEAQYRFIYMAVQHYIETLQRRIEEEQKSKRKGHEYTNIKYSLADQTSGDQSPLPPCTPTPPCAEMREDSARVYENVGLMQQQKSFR
# Procedure, shortened: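 Recombinant human PTPN11 activity on a fluorescent substrate, with substrate/product separated by electrophoretic mobility shift; read 0.5 h after dosing, loss of signal vs DMSO. Duplicate 25 uM screen, then concentration-response up to 50 uM.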
# [8] = target: human Protein Tyrosine Phosphatase Non-receptor Type 1 (PTPN1), PTPN1 (gene 5770) (UniProt P18031); test: NVS_ENZ_hPTPN1: NovaScreen (NVS) Enzymatic Assay for human Protein Tyrosine Phosphatase Non-receptor Type 1 (PTPN1) (AID 2283201)
# Sequence of human Protein Tyrosine Phosphatase Non-receptor Type 1 (PTPN1), PTPN1 (gene 5770) (P18031 whole entry, looked up): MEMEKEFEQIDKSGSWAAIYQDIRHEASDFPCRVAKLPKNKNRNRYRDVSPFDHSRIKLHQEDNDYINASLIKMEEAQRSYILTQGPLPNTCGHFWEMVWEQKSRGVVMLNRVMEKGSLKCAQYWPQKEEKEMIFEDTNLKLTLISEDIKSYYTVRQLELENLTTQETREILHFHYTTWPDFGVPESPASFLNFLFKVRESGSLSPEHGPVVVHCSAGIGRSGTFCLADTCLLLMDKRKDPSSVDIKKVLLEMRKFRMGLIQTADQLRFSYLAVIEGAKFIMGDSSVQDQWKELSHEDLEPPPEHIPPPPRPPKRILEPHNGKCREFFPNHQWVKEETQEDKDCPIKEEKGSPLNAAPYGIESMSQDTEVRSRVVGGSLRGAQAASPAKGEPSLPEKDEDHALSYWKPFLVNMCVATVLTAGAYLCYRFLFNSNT
# Procedure, shortened: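 Cell-free fluorogenic-substrate activity assay on recombinant enzyme, read 1.33 h after dosing by fluorescence and electrophoretic mobility shift; loss of signal vs DMSO baseline. Primary screen in duplicate at 25 uM, hits then run in concentration-response up to 50 uM.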
# [9] = target: human Protein Phosphatase, Mg2+/Mn2+ Dependent 1A (PPM1A), PPM1A (gene 5494) (UniProt P35813); test: NVS_ENZ_hPPM1A: NovaScreen (NVS) Enzymatic Assay for human Protein Phosphatase, Mg2+/Mn2+ Dependent 1A (PPM1A) (AID 2283198)
# Procedure, shortened: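 Cell-free recombinant PPM1A phosphatase assay with fluorescent substrate, read 1 h after dosing by electrophoretic mobility shift. Chemicals screened in duplicate at 25 uM, then in concentration-response up to 50 uM; loss of activity versus DMSO.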
smiles,measurement,setting,value
CC(C)(C)C(O)C(Oc1ccc(Cl)cc1)n1cncn1 (stereo not drawn),outcome,[1],inactive
same,outcome,PPP2CA (gene 5515),inactive
same,outcome,[2],inactive
same,outcome,[3],inactive
same,outcome,[4],inactive
CCS(=O)(=O)c1cccnc1S(=O)(=O)NC(=O)Nc1nc(OC)cc(OC)n1,outcome,[5],inactive
same,outcome,[2],inactive
N#CN,outcome,[6],inactive
Oc1cc(Cl)ccc1Oc1ccc(Cl)cc1Cl,outcome,PPP2CA (gene 5515),inactive
same,outcome,[7],inactive
same,outcome,[3],inactive
Cc1[nH]c(=O)n(C(C)(C)C)c(=O)c1Cl,outcome,[8],inactive
[2H]C1([2H])[n+]2ccccc2-c2cccc[n+]2C1([2H])[2H],AC50,[6],4.96 µM (active)
same,outcome,[7],inactive
same,AC50,[2],2.29 nM (active)
O=S(=O)(O)C(F)(F)C(F)(F)C(F)(F)C(F)(F)C(F)(F)C(F)(F)C(F)(F)C(F)(F)F,outcome,[1],inactive
same,AC50,[5],6.79 µM (active) and 4.5 µM (active) and 8.3 µM (active)
same,outcome,[9],inactive
same,AC50,PPP2CA (gene 5515),7.02 µM (active) and 5.37 µM (active)
same,AC50,[6],11.5 µM (active) and 18.4 µM (active)
same,AC50,[8],26.9 µM (active)
same,outcome,[8],inactive
same,AC50,[7],19.6 µM (active) and 15.5 µM (active)
same,AC50,[2],7.35 µM (active) and 26.9 µM (active)
same,AC50,[3],20.7 µM (active) and 30 µM (active) and 30.1 µM (active)
same,AC50,[4],10.5 µM (active) and 36.6 µM (active)
N#Cc1c(Cl)c(Cl)c(Cl)c(C#N)c1Cl,outcome,[1],inactive
same,AC50,[5],33.1 µM (active)
same,outcome,[8],inactive
same,AC50,[7],40 µM (active)
same,outcome,[2],inactive
COC(=O)c1ccccc1S(=O)(=O)NC(=O)N(C)c1nc(C)nc(OC)n1,outcome,[6],inactive
same,outcome,[4],inactive
O=[N+]([O-])c1c(Cl)c(Cl)c(Cl)c(Cl)c1Cl,outcome,[6],inactive
O=[N+]([O-])/N=C1\NCCN1Cc1ccc(Cl)nc1,outcome,[5],inactive
ClC1C(Cl)C(Cl)C(Cl)C(Cl)C1Cl (stereo not drawn),outcome,[2],inactive
CC[C@H](C)[C@H]1O[C@]2(C=C[C@@H]1C)C[C@@H]1C[C@@H](C/C=C(\C)[C@@H](O[C@H]3C[C@H](OC)[C@@H](O[C@H]4C[C@H](OC)[C@@H](O)[C@H](C)O4)[C@H](C)O3)[C@@H](C)/C=C/C=C3\CO[C@@H]4[C@H](O)C(C)=C[C@@H](C(=O)O1)[C@]34O)O2 (tested in a mixture with another compound),AC50,[5],5.57 µM (active)
same,outcome,[7],inactive
CCN(CC)C(=O)SCc1ccc(Cl)cc1,outcome,[5],inactive
O=C(O)C(F)(F)C(F)(F)C(F)(F)C(F)(F)C(F)(F)C(F)(F)C(F)(F)F,AC50,[5],11.3 µM (active)
same,AC50,PPP2CA (gene 5515),25 µM (active)
same,AC50,[6],0.493 µM (active)
same,outcome,[8],inactive
same,outcome,[7],inactive
same,outcome,[2],inactive
same,outcome,[3],inactive
same,outcome,[4],inactive
Oc1ccc(Cl)cc1Cc1ccccc1,outcome,[5],inactive
